# Shown are actives, neighbours in structure and some others; about 9.5% of the full set was active somewhere.
# NS1 inh – qHTS Assay for Inhibitors of Influenza NS1 Protein Function; Potency, µM (titrated, usually from 46.1 µM); 0.4% of 270,000 active; note: actives are rising curves; nearly all actives have a fitted effect of over 50% in size
#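 S. cerevisiae expressing influenza A NS1, grown in glucose, washed, then diluted 1:100 into pH 6.0 -URA galactose medium with 23 nl compound. Growth recovery read as OD600; NS1-free strain serves as control.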
# SARS PLP yeast – qHTS of Yeast-based Assay for SARS-CoV PLP. AID 485353, 2010. 0.19% of 330,000 active. Potency, µM (series often up to 32.9 µM), usual class: activators. S. cerevisiae expressing SARS-CoV PLpro, growth rescue; note: nearly all actives have a fitted effect of over 55% in size
# RE007 growth inh – qHTS Assay for Inhibitors of the HIV-1 protein Vpr; S. pombe RE007 Vpr strain, BacTiter-Glo ATP luminescence, 24 h; Potency, µM (titrated, usually from 92.2 µM), most hits filed as inhibitors; 0.21% of 360,000 active; AID 651644, 2012; active = well fitted falling curve with a large enough effect; inconclusive = small, poorly fitted or top-dose-only effect; inactive = no such curve, though single readings can be large or run the other way; note: nearly all actives have a fitted effect of over 50% in size
#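 Fission yeast strain RE007, carrying one chromosomally integrated HIV-1 vpr copy, was seeded at OD 0.01 in PMG+AL medium with 23 nL pinned compound. After 24 h at 30 °C and 99% humidity, viability was read by BacTiter-Glo luminescence.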
# Pf growth 48h – Primary qHTS for delayed death inhibitors of the malarial parasite plastid, 48 hour incubation; Potency, µM (doses to about 28.7 µM), hits mostly inhibitors; AID 504832, 2011; 5.9% of 310,000 active; P. falciparum luciferase growth in erythrocytes, 48 h; active = well fitted inhibition curve with a large enough effect; inconclusive = small, poorly fitted or top-dose-only effect, or another doubt; inactive = no such curve, though single readings can be large or run the other way
#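 Read-out is firefly luciferase luminescence from an integrated reporter in P. falciparum, so falling signal marks reduced parasite growth. Infected erythrocytes were at 2% hematocrit and 0.1% parasitemia (final) in Albumax-supplemented RPMI 1640.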
# Pf growth 96h – Primary qHTS for delayed death inhibitors of the malarial parasite plastid, 96 hour incubation. AID 504834, 2011. Potency, µM (doses to about 28.7 µM), usual class: inhibitors. P. falciparum luciferase reporter growth, 96 h. 6.9% of 320,000 active; active = well fitted inhibition curve with a large enough effect; inconclusive = small, poorly fitted or top-dose-only effect, or another doubt; inactive = no such curve, though single readings can be large or run the other way
#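 P. falciparum expressing integrated firefly luciferase, in erythrocytes at 2% hematocrit, 0.05% parasitemia, incubated with compounds 96 h at 37 C, 5% CO2. Growth inhibition read as loss of luminescence; two-generation exposure targets delayed-death apicoplast inhibitors.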
# Numbers stand for hits; 0 = inactive; ? = inconclusive; - = not tested or not shown; [ ] = another dose, or the depositor's remark. Unless noted, calls come from the whole dose curve.
SMILES,NS1 inh,SARS PLP yeast,RE007 growth inh,Pf growth 48h,Pf growth 96h
CCOc1ccc(-n2c(SCc3ccc([N+](=O)[O-])cc3)nnc2-c2ccc(OC)cc2)cc1,0,0,0,?,8.3µM
Cn1ccc2c(-c3ccc(C(=O)O)cc3)cc3c(c21)C1CCC3C1 (configuration not stated),-,-,44.7µM,-,-
CCOc1cccc(-c2c(C(=O)N/N=C(\C)c3ccccn3)nnn2-c2nonc2N)c1,0,0,0,?,3.7µM
C[C@@]12CC[C@@H]3[C@H](CCC4=CC(=O)CC[C@]43C)[C@@H]1CC[C@@H]2C(=O)COS(=O)(=O)c1ccc(Br)cc1,0,-,-,-,-
CCOC(=O)O[C@@H](C)OC(=O)[C@@H]1N2C(=O)[C@@H](NC(=O)[C@@H](N)c3ccccc3)[C@H]2SC1(C)C,-,-,-,0,0
Cc1cc(C(F)(F)F)c2c(n1)sc1c(O)cc(=O)[nH]c12,0,0,0,0,-
O=C(CSc1nnc(COc2ccc(Cl)cc2)n1Cc1ccco1)c1ccccc1F,0,0,0,0,?
COc1cc(S(=O)(=O)N2CCOCC2)ccc1NC(=O)COC(=O)CC12CC3CC(CC(C3)C1)C2,?,0,0,-,8.3µM
Cc1ccc(NC(=O)C(=O)NCc2ccccn2)cc1,0,0,0,0,0
CCO[C@@H]1OC(C(=O)NCc2nc3ccccc3[nH]2)=C[C@H](c2ccccc2)[C@H]1CCCO,0,0,0,?,?
CN=c1scc(-c2ccc(F)cc2)n1/N=C/c1ccc(O)c(O)c1,-,0,0,0,?
COc1ccc(OC)c(NP2(=O)OCC(C)([N+](=O)[O-])CO2)c1 (configuration not stated),-,-,0,-,-
Cc1cc(C)cc(NC(=O)Cn2cc3c(n2)CCCCC3)c1,0,0,-,-,?
CN(CC(=O)Nc1cccc(Cl)c1)C1=NS(=O)(=O)c2ccccc21,-,?,0,-,-
CCc1ccc(-c2nnn(CCC(=O)OC)n2)cc1,0,0,0,0,4.7µM
COc1ccc(C2C(C(C)=O)=C(C)N=c3s/c(=C\c4ccco4)c(=O)n32)c(OC)c1 (configuration not stated),0,0,0[3.69 µM],?,0
COc1ccc(CN2CCN(C(=O)CC(C)C)CC2)c2ccccc12,0,0,0,0,-
O=C(c1cnn(-c2ccccc2)c1)c1cc(F)ccc1O,0,0,0,-,0
NC(=O)C1CCN(C(=O)c2ccc(Cl)c(NC(=O)c3cccs3)c2)CC1,-,-,0,-,-
COc1ccccc1N=NNc1ccccc1OC,-,-,0,-,-
Cc1ccc(-n2nc3c(c2NC(=O)c2ccc(S(=O)(=O)N4CCOCC4)cc2)CSC3)c(C)c1,0,0,0,5.9µM,0
Cc1ccccc1NC(=O)CN1C(=O)NC(C)(CCc2ccccc2)C1=O (configuration not stated),-,0,0,13.1µM,0
O=S(=O)(Nc1ccc(-n2cnnn2)cc1)c1ccc(Cl)s1,-,0,0,-,-
Cc1cc(C)n(-c2cc(N3CCN(S(=O)(=O)c4ccc(Cl)cc4)CC3)ccc2[N+](=O)[O-])n1,?,0,0,7.4µM,0
CN1C(=O)C2ON(c3ccccc3)C(c3cccs3)C2C1=O (configuration not stated),0,0,0,0,9.28µM
SMILES,NS1 inh,SARS PLP yeast,RE007 growth inh,Pf growth 48h,Pf growth 96h
COc1ccc(NC(=O)CN(C)C(=O)c2oc3c(ccc4ccccc43)c2C)cc1,-,0,0,0.19µM,0.19µM
CCCCN(C)CCN1C(=O)C2C(C(=O)Nc3ccc(Cl)cc3)C3C=CC2(O3)C1C(=O)NC1CCCCC1 (configuration not stated),0,0,0,10.4µM,0
CC(Nc1ccc(Cl)cc1)c1cc(Cl)ccc1O (configuration not stated),0,0,?,9.3µM,0
COC(=O)C1CCN(Cc2cn(Cc3ccccc3)nc2-c2cc3ccccc3o2)CC1,0,0,0,8.3µM,0
O=C(CSc1nnc(-c2ccccc2F)n1C1CC1)NCc1ccco1,-,0,0,0,0
COCC(C)NCc1cccc2ccccc12 (configuration not stated),0,0,0,0,4.7µM
CC(NC(=O)Cc1ccc(S(=O)(=O)N2CCCCC2)cc1)c1ccccc1 (configuration not stated),-,0,0,12µM,8.3µM
COc1ccc2c(c1)[nH]c1c(N3CCSCC3)ncnc12,0,0,0,4.65µM,6.57µM
COc1ccc(C(C(=O)NCC2CCCO2)N(Cc2cccs2)C(=O)c2snc(C(N)=O)c2N)cc1OC (configuration not stated),0,0,0,?,?
O=C(Nc1ccc(N2CCN(C(=O)c3ccc(Cl)cc3)CC2)cc1)c1ccc([N+](=O)[O-])o1,0,0,0,3.3µM,?
COc1ccc(-c2n[nH]c(C(F)(F)F)c2-c2cc3ccccc3o2)c(O)c1,0,0,?,2.1µM,0
CCOc1ccc(OCc2ccc(C(=O)N/N=C(\C)c3ccccn3)cc2)cc1,-,0,?,0.37µM,0.37µM
O=c1nc2n(CCO)c3ccccc3cc-2c(=O)[nH]1,-,-,0,-,-
Cc1ccccc1C(=O)NC(NC(=S)Nc1ccc(S(N)(=O)=O)cc1)C(Cl)(Cl)Cl (configuration not stated),0,0,0,?,?
CCCCc1nc(NCCNC(=O)c2ccccc2)c(C#N)c2c1CSC(C)(C)C2,0,0,0,-,2.33µM
CCCCNCCCOc1cc(Cl)ccc1Cl,0,0,0,-,6.57µM
Cc1c(C)n2c(SCC(=O)N3CC(C)OC(C)C3)nnc2[nH]c1=O (configuration not stated),-,0,0,?,5.2µM
O=C(CNCC1CCCCC1)Nc1ccc(N2CCCCC2)cc1,-,0,-,0,0
Cc1cc(C)c(NC(=O)C2CC(=O)N(C3CCCC3)C2)c(C)c1 (configuration not stated),-,0,0,-,-
CC(=O)Nc1ccc(S(=O)(=O)c2cc(O)ccc2O)cc1,0,0,0,0,?
COc1ccc(-c2sc3ccc(OC)cc3c2C#Cc2cncn2C)cc1,-,0,0,-,-
COc1ccc(C)cc1NC(=O)CN(C)S(=O)(=O)c1ccc2c(c1)c(=O)n(C)c(=O)n2C,0,0,0,0,0
O=C(c1cccs1)N1CCCN(c2ncnc3scc(-c4ccccc4)c23)CC1,0,0,0,5.9µM,10µM
CCOC(=O)c1c(NC(=O)CSc2nnc(C)c(=O)[nH]2)sc2c1CCCC2,0,0,0,0,-
CC(=O)Nc1ccc(N2C(=O)c3ccc(S(=O)(=O)c4ccc(C(=O)O)cc4)cc3C2=O)cc1,0,0,0,12µM,0
Cc1ccc(N(CC(=O)NC2CC2)S(=O)(=O)c2ccccc2)c(C)c1,0,0,0,0,0

# High-throughput results (PubChem BioAssay)
